# Experimental data: PubChem BioAssay (NCI)
# The panel holds about 83,000 compounds, 20% with a hit somewhere; the sample as a whole holds those more often.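 Cells were grown in 96-well plates and exposed to the test compound at a single concentration for 48 hours; results are reported as percent growth, with values below 10 considered active.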 Values without a mark were called inactive. The source made the active and inactive calls.
# Tested on: MDA-MB-468 breast
# Assay: NCI-60 one-dose screen, 48 h (100 = growth as untreated, 0 = no growth, -100 = all killed)
# Conditions: 10 µM unless noted
row,Compound,growth
1,C=C(C)[C@@H]1CC[C@]2(C)[C@H](CC[C@@H]3[C@@H]([C@@](C)(O)CCC=C(C)C)CC[C@]32C)[C@@]1(C)CCC(=O)O,8.85% [100 µM] (active)
2,Cc1ccc(NC(=O)Nc2ccc(-c3cccnc3)cc2N2CCC(CO)CC2)cc1,-16.6% (active)
3,COc1ccc(/C=N/C2=C(C#N)C(c3ccccc3)c3ccc4ccccc4c3O2)cc1 (stereo not given),17.9%
4,Cn1c2c(c(=O)[nH]c1=O)NC1=C(C(=O)c3ccccc31)C1(C=C(O)c3ccccc31)N2 (stereo not given),100%
5,CCSCC1CC(O)(c2ccccc2)C(c2ccccc2)C(c2ccc(Cl)cc2)O1 (stereo not given),35.9%
6,CCn1c(Sc2nnc(NC(=O)CCN3CCCC3)s2)nc2c1c(=O)n(C)c(=O)n2C,101%
7,O=C(NNc1cnccn1)c1nc2cc(F)ccc2n2cccc12,-21.7% (active)
8,COC(=O)Nc1cccc(Cl)c1OC,90.1%
9,FC(F)(F)c1ccc(-c2cnc(-c3nn[nH]n3)nc2NC2CCCCCC2)cc1,68.5% [50 µM]
10,CN1CCN(CC(=O)N2c3cccc4cccc(c34)N(C(=O)CN3CCN(C)CC3)C2c2cn(-c3ccccc3)nc2-c2cccc([N+](=O)[O-])c2)CC1,-68.9% (active)
11,COC(=O)c1c2c(c(C)[n+]([O-])c1C)C(=O)C=C(NCc1ccccc1)C2=O,-68.9% (active)
12,COc1cccc2cc(N(C)c3nc(C)nc4ccsc34)ccc12,20.2%
13,Brc1cccc(-c2nc(-c3ccc4c(c3)OCCO4)co2)c1,34.9% [25 µM]
14,O=C(/C=C/C12c3ccccc3C(c3ccccc31)C1C(=O)NC(=O)C12)c1ccc(I)cc1 (stereo not given),51.2%
15,Nc1nc(N)c2nc(-c3cccc(O)c3)c(-c3cccc(O)c3)nc2n1,10.4%
16,Cc1ccc(C(=O)c2ccc(CC(=O)NN3C(=O)c4ccccc4C3=O)n2C)cc1,93%
17,CCN1C(=O)N(CC)C2SC(N/N=C/c3ccc(F)cc3)=NC21 (stereo not given),36.8%
18,COc1cc(OC)c(/C=C/c2ccc3ccccc3[n+]2C)c(OC)c1,-13.7% (active)
19,CN1CCN(Cc2ccc(NC(=O)c3cncc(C#Cc4cnc(N)c5cccnc45)c3)cc2C(F)(F)F)CC1,15.8%
20,CC(=O)c1ccc(Nc2nc(SCC(C)C)nc(-c3ccc(F)cc3)c2C#N)cc1,118%
21,C/C(=N\N1CC(=O)NC1=O)c1ccc([N+](=O)[O-])o1,95.7%
22,N#CSCC1CC(O)(c2ccccc2)CC(c2ccc(F)cc2)O1 (stereo not given),5.99% (active)
23,Nc1n[nH]c(=S)n1-c1ccc(Cl)cc1,97.5%
24,CCN(CCCCCCN1CC(=O)N(CCCCCCN(CC)Cc2ccccc2OC)CC1=O)Cc1ccccc1OC,84%
25,COc1ccc(-c2nn(-c3ccc(NC(=O)Nc4cc(C(F)(F)F)cc(C(F)(F)F)c4)cc3)cc2-c2ccncc2)cc1Cl,-11.6% (active)
